# High-throughput results: PubChem BioAssay, several laboratories
# Mcl1 Noxa PPI = disrupts binding of human Mcl-1 to Noxa peptide. actives 1.5% (n = 220,000). AID 1022. inhibition, % at 21.7 µM. TR-FRET Mcl-1/Noxa peptide binding, 2 h;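 active = compounds that cut the protein-peptide binding signal by more than 50% relative to plate controls in a single-dose test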;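 note: His-tagged Mcl-1 with rhodamine Noxa BH3 peptide and terbium anti-His antibody; 0% = Mcl-1 plus Noxa peptide wells and 100% = peptide-only wells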
# Target sequence (Q07820 whole entry, looked up): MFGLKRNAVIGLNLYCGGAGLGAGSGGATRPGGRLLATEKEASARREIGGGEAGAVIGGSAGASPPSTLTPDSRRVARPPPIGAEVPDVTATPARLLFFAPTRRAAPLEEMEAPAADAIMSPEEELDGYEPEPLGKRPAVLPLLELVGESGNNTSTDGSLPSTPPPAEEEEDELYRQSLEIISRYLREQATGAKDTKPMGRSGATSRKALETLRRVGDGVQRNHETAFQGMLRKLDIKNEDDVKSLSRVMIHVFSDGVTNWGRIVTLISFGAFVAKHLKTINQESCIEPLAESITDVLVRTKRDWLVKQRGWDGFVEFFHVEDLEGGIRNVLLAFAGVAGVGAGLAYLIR
# MCL1-BIM inh = inhibitors of human MCL1 binding to BIM-BH3 peptide | Q07820 | GST-MCL1 / FITC-Bim-BH3 fluorescence polarization | inhibition, % at 10.9 µM | actives 0.68% (n = 320,000);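 active = inhibition above the mean inhibition of all tested compounds plus 3 SD, set per campaign, cut at about 40% in these data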;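 note: 0% = DMSO wells and 100% = unlabeled Bim-BH3 peptide control; higher means more loss of mP so more displacement of Bim peptide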
# Bim-Mcl-1 = inhibitors of Bim-Mcl-1 interaction, human. Bead-based flow cytometry, Bim peptide-Mcl-1 binding. Q07820. actives 0.1% (n = 190,000). inhibition, % at 10 µM; in the data active = inhibition above about 40%;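 note: 0% = no compound tracer wells and 100% = peptide blocker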
# Mcl1-Bid inh = disrupts binding of human Mcl-1 to Bid peptide. Q07820. TR-FRET Mcl-1/Bid-Dy647 peptide binding, 1536-well. inhibition, % at 21.7 µM. actives 0.97% (n = 220,000);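 active = compounds that cut the binding signal by more than half at the single screening dose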;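 note: His-tagged Mcl-1 with europium anti-His antibody binding Bid BH3 peptide; 0% = Mcl-1 plus peptide wells and 100% = peptide-only wells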
# 14-3-3 Bad inh = disrupts binding of bovine 14-3-3 zeta to phospho-Bad peptide | actives 0.71% (n = 220,000) | inhibition, % at 21.7 µM | AID 781 | P63103 | TR-FRET 14-3-3zeta/Dy647-pBad peptide displacement, 1 h;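 active = inhibition above about 70%, limit read from the data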;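 note: 0% = full 14-3-3 plus peptide FRET controls and 100% = background without 14-3-3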
# Bcl-xL conf = Bcl-xL (human) inhibition, MCL1 counter-screen confirmation | inhibition, % at 10.9 µM | AID 2166 | GST-Bcl-xL / FITC-Bim BH3 peptide FP binding | actives 54% (n = 1,700) | shares compounds with MCL1-BIM inh;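 active = inhibition above a cutoff equal to the mean inhibition of all tested compounds plus 3 SD, cut at about 30% in these data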;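 note: 0% = DMSO wells and 100% = unlabeled Bim BH3 control peptide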
# MCL1 BIM confirm = MCL1-BIM-BH3 interaction inhibition, confirmation; shares compounds with MCL1-BIM inh; GST-MCL1 / FITC-Bim-BH3 fluorescence polarization; inhibition, % at 10.9 µM; actives 61% (n = 1,700); AID 2168;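 active = inhibition above the average of all tested compounds plus 3 SD, cut at about 40% in these data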;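 note: 0% = DMSO wells and 100% = unlabeled Bim-BH3 control peptide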
# * marks the source's active call; other numbers are inactive results; nt = not tested or not shown; + = active, no number. Most compounds without a hit are left out; they make up all but 2.5% or so of the library.
SMILES,Mcl1 Noxa PPI,MCL1-BIM inh,Bim-Mcl-1,Mcl1-Bid inh,14-3-3 Bad inh,Bcl-xL conf,MCL1 BIM confirm
CC(=O)Nc1ccc2nc3c(=O)n(C)c(=O)n(C)c3nc2c1,57.5*,190.3*,nt,-21.0,9.6,145.6*,190.1*
COc1cc(/C=N/N(C)C)cc(Br)c1O,24.9,-1.4,nt,-146.3,3.8,nt,nt
O=C(O)c1ccccc1NS(=O)(=O)c1cccc(-n2sc3ccccc3c2=O)c1,nt,55.9*,nt,nt,nt,35.0*,68.3*
CC1OC2(C)OC(=N)C1(C#N)C(C#N)(C#N)C2c1ccccc1 (configuration not stated),20.1,86.7*,-6.0,-37.9,18.1,11.1,7.4
CC(C)c1cc(Nc2cccc(O)c2)cc(C(C)C)c1O,nt,146.4*,nt,nt,nt,18.4,14.9
C=CCn1c(CC#N)nnc1N1CCOCC1,34.4,65.1*,-2.0,-1.8,44.1,6.9,3.9
Cc1onc(-c2ccccc2)c1C(=O)NCc1cccc(Cl)c1,nt,6.1,nt,nt,nt,nt,nt
OCC[C@H]1C[C@@H](O)[C@H](O)[C@]2(CCc3ccccc3O2)O1,nt,4.8,nt,nt,nt,nt,nt
COc1ccc(CN2CC34C=CC(O3)C(C(=O)O)C4C2=O)cc1 (configuration not stated),16.5,-3.2,1.0,-10.5,1.2,nt,nt
O=C(O)c1c2c(nc3ccccc13)-c1ccccc1CC2,16.8,9.2,-9.0,1.5,-1.8,nt,nt
O=C(c1ccccc1)[C@@H]1[C@@H]2C(=O)N(c3ccc(F)cc3)C(=O)[C@@H]2C2CCCN21 (some centres not stated),-7.9,61.9*,nt,-7.3,-3.7,57.8*,62.0*
Cc1nn(-c2ccccc2)c2c1C(c1ccc(O)c(O)c1)N1C(=N2)C(Nc2ccccc2)=Nc2ccccc21 (configuration not stated),38.1,70.0*,3.0,-0.1,-10.7,17.7,18.5
Cc1ccc(NC(=O)CSc2nc3ccccc3c3nc(CCn4cncc4C)nn23)c(C)c1,-21.5,2.1,-2.0,-1.5,15.3,nt,nt
O=C1/C(=C/c2ccco2)Oc2c1ccc(O)c2CN1CCCCC1,53.9*,127.8*,1.0,-13.4,-8.6,131.6*,148.5*
N#Cc1c(N)sc(=S)c2c1CCCC2,29.1,159.7*,1.0,-8.0,53.7,62.2*,91.7*
O=C(c1cccc(-n2cccc2)c1)N1CCN(S(=O)(=O)c2ccccc2)CC1,nt,51.2*,nt,nt,nt,32.2*,88.4*
O=C1Nc2ccccc2/C1=C\C(=O)c1ccccc1,nt,-2.3,nt,nt,nt,nt,nt
O=c1nc(/C=C/c2ccc(-c3ccc(F)cc3)o2)cc(C(F)(F)F)[nH]1,14.3,43.7*,13.0,-16.9,-10.4,40.1*,21.6
Oc1ccc(N=C/C=C/c2cccc(Br)c2)cc1-c1nc2ccccc2s1,62.0*,49.9*,-2.0,-69.2,6.3,17.8,18.3
CCCCN(CC)CCNC(=O)c1cc2c(-c3ccc(Cl)cc3)nn(C)c2s1,nt,-1.4,nt,nt,nt,nt,nt
COCCOC(=O)c1c(C)n(C)c2ccc(OC(=O)c3cccs3)cc12,0.5,-2.5,0.0,-20.8,3.6,nt,nt
Cc1nnc(SCCCOc2ccccc2)nc1C,nt,5.9,nt,nt,nt,nt,nt
Cc1ccccc1-n1c(SCc2c(C)noc2C)nnc1-c1cccnc1,14.5,143.8*,-7.0,-13.1,-2.4,116.2*,135.8*
CN(CC(=O)Nc1sccc1C#N)C1CCCCC1,61.5*,111.7*,-4.0,-6.5,-15.0,21.5,23.4
CCCn1c(=O)c2c(C(=O)OCC)cc(-c3ccco3)nc2n(CCC)c1=O,-10.8,nt,2.0,-25.5,-5.7,nt,nt
SMILES,Mcl1 Noxa PPI,MCL1-BIM inh,Bim-Mcl-1,Mcl1-Bid inh,14-3-3 Bad inh,Bcl-xL conf,MCL1 BIM confirm
Nc1ccc(N)c(C(=O)O)c1,92.4*,101.0*,nt,97.6*,95.9*,72.0*,111.8*
Cc1ccc2nc(-c3ccc(SCC(=O)O)nc3)[nH]c2c1,31.1,5.5,1.0,-3.7,14.5,nt,nt
CCOc1ccc(N2CC(C(=O)Nc3ccc(OC)c(S(=O)(=O)N4CCCCC4)c3)CC2=O)cc1 (configuration not stated),6.5,2.3,0.0,-1.8,-2.0,nt,nt
Cc1cc(NC(=O)CSc2nnc(NC(=O)C3CC(=O)N(c4ccccc4C)C3)s2)no1 (configuration not stated),20.3,-0.7,-3.0,-34.4,-24.2,nt,nt
COc1cccc(C2CC(=O)Nc3c2c(=O)[nH]c2ncnn32)c1 (configuration not stated),2.6,2.4,-1.0,-21.0,-18.8,nt,nt
COc1ccccc1N(C)S(=O)(=O)c1ccc(C(=O)Nc2ccc(N3CCOCC3)cc2)cc1,12.2,9.7,2.0,-26.3,-13.6,nt,nt
